# In the library only some 4.8% were active in any assay of this set; here they are far more common.
# SMARCA2 activ – SMARCA2 function activation, primary screen. MG213 cells, MMTV-luciferase reporter, dexamethasone, overnight. activation, % at 9.1 µM. 370,000 tested, 1% active. AID 652017; in the data active = activation above about 7.8%;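 also: 0% = vehicle wells and 100% = reference activator wells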
# hcDAF-12 act – activators of H. contortus DAF-12 nuclear receptor. HEK293 hcDAF-12 lit1-tk-luc reporter, luminescence; 0% DMSO, 100% Δ7-dafachronic acid. activation, % at 6.8 µM. 370,000 tested, 1.4% active. AID 652067;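 active = activation above the mean of all tested compounds plus 3 SD, cut at about 5.5% in these data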;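 also: 100% = response to 3 µM Δ7-dafachronic acid high control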
# DAX1 inh-1 – inhibitors of DAX1 repression of SF-1 activated StAR promoter; AID 652010; 370,000 tested, 1.1% active; HEK293T StAR-luciferase reporter, SF-1/DAX-1 repression relief; inhibition, % at 6.8 µM;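 active = inhibition above the mean over all tested compounds plus 3 SD, cut at about 3.6% in these data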;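 also: 0% = DAX-1 cells with DMSO and 100% = cells lacking DAX-1 with DMSO; higher inhibition means more luminescence from relief of DAX-1 repression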
# hgDAF12 agonist – agonists of H. glycines DAF-12 nuclear receptor | HEK293 GAL4-hgDAF12 UAS-luciferase reporter, agonist luminescence; normalized to butyrate control | activation, % at 6.8 µM | 370,000 tested, 1.8% active;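 active = activation above a cutoff set at the mean of all screened compounds plus 3 SD, cut at about 10% in these data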;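 also: 0% = DMSO wells and 100% = sodium butyrate wells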
# ssDAF-12 act – S. stercoralis DAF-12 activation, primary screen | HEK293 ssDAF-12/GRIP1 lit1-tk-luc reporter, luminescence; % of 3 µM dafachronic acid response | activation, % at 6.8 µM | 370,000 tested, 1% active;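 active = activation above the mean over all tested compounds plus 3 SD, cut at about 0.9% in these data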;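 also: 0% = DMSO-only wells and 100% = 3 µM delta7-dafachronic acid wells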
# DAX1 inh-2 – inhibitors of human orphan nuclear receptor DAX1 (NR0B1); HEK293 Gal4-DAX1 luciferase reporter, luminescence; inhibition, % at 6.75 µM; 340,000 tested, 0.99% active; AID 504766;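 active = inhibition above the mean over all tested compounds plus 3 SD, cut at about 4.2% in these data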;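 also: 0% = DAX1-transfected cells with DMSO and 100% = empty-vector control cells with DMSO; inhibition shows as a rise in luminescence from relieved DAX1 repression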
# LXR ag – counter-screen for hcDAF-12 agonists: agonists of human LXR-beta; shares compounds with hcDAF-12 act; HEK293 Gal4-LXR tk-luc reporter, luminescence, 24 h; normalized: DMSO 0%, positive control 100%; activation, % at 6.8 µM; 3,400 tested, under 10 active;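 active = mean percent activation of the reporter above a cutoff set as the average over tested compounds plus their standard deviation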
# Target sequence (P55055 whole entry, looked up, the tested form may be a part): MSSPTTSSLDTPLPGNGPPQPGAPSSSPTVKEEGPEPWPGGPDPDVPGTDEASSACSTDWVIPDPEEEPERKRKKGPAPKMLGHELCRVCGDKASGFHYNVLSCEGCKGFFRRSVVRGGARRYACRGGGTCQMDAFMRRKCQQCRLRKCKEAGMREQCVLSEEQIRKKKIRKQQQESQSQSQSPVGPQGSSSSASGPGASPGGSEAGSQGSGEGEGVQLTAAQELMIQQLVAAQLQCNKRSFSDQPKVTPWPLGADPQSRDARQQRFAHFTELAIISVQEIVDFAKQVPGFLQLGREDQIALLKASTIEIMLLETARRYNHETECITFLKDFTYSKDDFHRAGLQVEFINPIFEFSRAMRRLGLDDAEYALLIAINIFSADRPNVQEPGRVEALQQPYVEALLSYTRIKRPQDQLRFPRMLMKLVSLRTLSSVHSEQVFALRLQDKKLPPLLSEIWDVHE
# hcDAF12 ag – hcDAF-12 agonism, confirmation assay | shares compounds with hcDAF-12 act | HEK293 hcDAF-12 lit1-tk-luc reporter, luminescence; % of Δ7-dafachronic acid response | activation, % at 6.8 µM | 3,400 tested, 61% active | AID 743032;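 active = mean activation across triplicate tests above the threshold derived from the earlier primary screen, cut at about 5.5% in these data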;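 also: 0% = DMSO only wells and 100% = 3 µM Δ7-dafachronic acid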
# * = called active by the depositor; / = not tested or not shown.
SMILES,SMARCA2 activ,hcDAF-12 act,DAX1 inh-1,hgDAF12 agonist,ssDAF-12 act,DAX1 inh-2,LXR ag,hcDAF12 ag
CC(=O)Nc1ccc2nc(NC(=O)c3ccco3)sc2c1,7,6.7*,2,10,0,2,1,10.0*
COc1ccc(/C=C2\CCc3ccccc3C2=O)cc1O,1,8.5*,0,6,1,-2,1,6.9*
CC(C)Oc1cccc(-c2n[nH]c(=S)n2N=Cc2cccc([N+](=O)[O-])c2)c1,3,-2,-1,-3,-1,/,/,/
CCN(CC)C(=O)N1CCc2ccccc21,1,6.7*,-1,0,0,0,0,3
Cn1c(CNc2ccccc2)nc2ccccc21,6,8.7*,2,10,1.1*,2,0,6.9*
CC(Oc1ccccc1)C(=O)N1CCCc2ccccc21 (stereo not given),-2,1,-1,-2,-1,-1,/,/
COC(=O)N/N=C(\C)c1cccs1,-1,3,0,0,-1,-2,/,/
COc1ccc(/C=C/C(=O)c2oc3ccc(F)cc3c2C)cc1,/,/,/,/,/,0,/,/
Cc1ccccc1-n1c(C)nnc1SC(C)C(=O)NCC1CCCO1 (stereo not given),-4,1,-1,-1,-1,0,/,/
O=C(NNc1nc2ccccc2s1)c1ccc(F)cc1,-1,9.6*,0,3,2.1*,0,0,1
COc1cccc(NC(=O)CCCn2nc(C)c3c(C)n(-c4ccccc4)nc3c2=O)c1,-3,-1,1,2,-1,0,/,/
CCC1(O)CCCC2C3CCC4CC(=O)CCC4(C)C3C(=O)CC21C (stereo not given),-6,1,2,2,-1,0,/,/
O=C(NC(=S)Nc1nc(-c2ccccc2)cs1)c1ccco1,-2,7.0*,0,-1,0,1,0,7.3*
CC(C)NC(=O)NC(=O)CSc1nncs1,-2,1,0,1,-1,0,/,/
COc1ccccc1-c1nc(SCc2ccccn2)n[nH]1,-2,6.9*,2,8,1,4.9*,0,9.0*
CC(=O)Nc1cccc2ccc(O)cc12,-5,6.7*,2,-1,-1,-1,0,3
Fc1cccc(Cl)c1/C=N/Nc1ccccn1,8,7.0*,0,6,1,1,0,10.0*
O=[N+]([O-])c1ccccc1N/N=C/c1c[nH]c2ccccc12,3,11*,3,21*,2.5*,3,1,17*
O=C(/C=C/c1cccc([N+](=O)[O-])c1)c1ccco1,-1,-1,-1,2,-1,0,/,/
O=C(Nc1cccc(F)c1)Nc1ccccn1,3,8.7*,1,8,-1,3,1,1
O=C(N/N=C/c1c[nH]c2ccccc12)c1sc2ccccc2c1Cl,6,9.1*,0,7,0,1,0,4
NC(=O)C1CC(=O)N(c2ccc(OCc3ccccc3Cl)cc2)C1 (stereo not given),2,7.3*,0,6,0,-1,0,0
O=C(CSc1ccc2nnc(CCNC(=O)c3ccccc3)n2n1)Nc1ccc(F)cc1F,-2,2,-1,-2,-1,0,/,/
CCn1c(CNc2ccc(C(=O)O)cc2)nc2ccccc21,1,9.3*,0,1,0,0,0,2
Cc1ccc(CN2CCN(/N=C\c3cccc([N+](=O)[O-])c3)CC2)cc1,0,0,-1,0,0,-1,/,/
SMILES,SMARCA2 activ,hcDAF-12 act,DAX1 inh-1,hgDAF12 agonist,ssDAF-12 act,DAX1 inh-2,LXR ag,hcDAF12 ag
Cc1cc(=O)[nH]c(N/N=C/c2c[nH]c3ccccc23)n1,0,7.2*,1,4,0,1,0,2
O=C(Cc1cccs1)Nc1ccc(F)c(F)c1,3,-2,0,-2,-1,1,/,/
Oc1ccccc1C1NN=C(c2ccccc2)S1 (stereo not given),5,20*,4.1*,16*,4.2*,3,2,16*
COc1cccc2c1C(=O)c1c(O)c3c(c(O)c1C2=O)C[C@@](O)(C(=O)CO)C[C@@H]3OC1CC(N)C(O)C(C)O1 (stereo not given in full),-11,11*,-6,-4,7.3*,-2,2,5
Cc1nc2sc(C(=O)NCc3ccc4c(c3)OCO4)c(N)c2c(C)c1Cl,-2,-3,0,-1,-1,/,/,/
OCCC1CN(Cc2ccccc2O)CCN1CCCc1ccccc1 (stereo not given),1,7.8*,0,0,-1,-1,0,1
COc1ccccc1C(=O)N/N=C/c1c[nH]c2ccccc12,0,7.0*,0,6,1.4*,-1,0,6.3*
Nc1cccn2c(-c3ccc(Cl)c(Cl)c3)cnc12,6,9.5*,4.0*,10,1.1*,3,1,13*
COc1cccc(CC(=O)OCC(=O)N(C)CC(=O)Nc2ccc(Cl)c(C(F)(F)F)c2)c1,-1,0,0,-1,-1,1,/,/
CNc1cnn(-c2ccc(C)cc2)c(=O)c1Cl,5,8.1*,3,10,1,3,1,9.1*
C=CC[C@H](CC(=O)N(CCO)Cc1ccccc1)C(=O)NCCOC(=O)[C@@H](CC=C)CC(=O)OC(C)(C)C,1,-1,0,1,-2,0,/,/
COc1ccc(NC(=O)CSc2nc3ccncc3[nH]2)c(OC)c1,-1,-1,0,-2,-1,0,/,/
O=c1ccc(N=Nc2ccccc2)ccc1O,-2,4,0,4,0,0,/,/
Cc1ccc(C(=O)Nc2ccc(C(=O)N/N=C/c3c[nH]c4ccccc34)cc2)cc1,3,7.3*,-1,4,0,1,0,7.2*
CC(=O)Nc1ccc2nc(NC(=O)c3ccc([N+](=O)[O-])o3)sc2c1,-2,0,-1,1,-1,-2,/,/
Cc1ccc([N+](=O)[O-])cc1N/C=C/C(=O)c1ccco1,1,8.1*,2,7,0,1,0,6.1*
O=C(OCc1cn([C@@H]2CN(C(=O)c3cccs3)[C@@H](c3ccccc3)C[C@H]2O)nn1)c1ccccc1,-5,-1,-1,5,-1,1,/,/
O=C(C1CCCCC1)N1C[C@@H](n2cc(-c3ccc(F)cc3)nn2)[C@H](O)C[C@@H]1c1ccc(Cl)cc1,-3,0,0,0,-2,1,/,/
CCOC(=O)/C=C/C(=O)N1CCc2ccccc21,7,3,-1,0,-1,-1,/,/
Clc1ccccc1Cc1noc(CN2CCN(Cc3ccccn3)CC2)n1,-3,1,0,4,-1,1,/,/

# Screening data: PubChem, The Scripps Research Institute Molecular Screening Center
